Data on nine compounds can be found in PubChem BioAssay (NCATS).

Assay [1] in a line: Quantitative high throughput screen for delayed death inhibitors of the malarial parasite plastid, 48 hour incubation (AID 488752). Further: on the % scale 0 is the no-effect control and ±100 the full control effect; nearly all actives have a fitted effect of over 65% in size. The method, boiled down:
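First, compound was pinned into RPMI 1640 medium containing 0.5% Albumax. Next, reporter-parasite-infected erythrocytes were added to 2% hematocrit and 0.1% parasitemia. After 48 h at 37 C under 5% CO2, luciferase detection reagent was added and luminescence read.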

The target of assay [2] is Thioredoxin reductase 1, cytoplasmic (Rattus norvegicus) (UniProt O89049). Briefly: qHTS Assay for Substrates of Mammalian Selenoprotein Thioredoxin Reductase 1 (TrxR1) (AID 488772).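 Further: series mostly up to about 57 µM; 0% is about no effect; a drop in NADPH fluorescence below the no-compound background marks a TrxR1 substrate.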 The method, boiled down:
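In this dual-purpose format, potential substrates are identified from the first fluorescence read after selenite addition, not from the 8-minute delta. Rat enzyme is preincubated with NADPH and then with compound at ~22 deg C.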
For orientation: qHTS replaces the single test concentration by a dilution series.

The target is the same in assay [3]. Briefly: qHTS Assay for Inhibitors of Mammalian Selenoprotein Thioredoxin Reductase 1 (TrxR1) (AID 488773).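 Further: drop in NADPH fluorescence over an 8 min run after selenite addition; series mostly up to about 57 µM; on the % scale 0 is the no-effect control and ±100 the full control effect; nearly all actives have a fitted effect of over 40% in size.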 The procedure, abridged:
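Inhibition is scored from the loss of NADPH fluorescence between first and last reads of an 8-min kinetic run. Selenite (400 uM) was the substrate, added after 15 min compound preincubation at room temperature.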

The target in assay [4] is Flap endonuclease 1 (Homo sapiens) (UniProt P39748). Briefly: qHTS Validation Assay for the Inhibitors of Human Flap endonuclease 1 (FEN1) (AID 488816). Further: on the % scale 0 is the no-effect control and ±100 the full control effect. The method, boiled down: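 Steps: add FEN1 (10 nM reagent) or buffer only; pin compounds; hold 15 min at room temperature; start with substrate, 50 nM final; read at 0 and 15 min; correct, normalize and fit a four-parameter Hill curve.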

Assay [5] concerns the target M-phase phosphoprotein 8 (Homo sapiens) (UniProt Q99549). Briefly: qHTS Validation Assay for Inhibitors for MPP8 Chromodomain Interactions with Methylated Histone Tails (AID 488949).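 Further: 50 nM MPP8 with 50 nM peptide preformed then compounds added for 30 min; AlphaScreen signal from MPP8 chromodomain bound to biotinylated H3K9me3 peptide; top concentration of the series differs between compounds; on the % scale 0 is the no-effect control and ±100 the full control effect; nearly all actives have a fitted effect of over 55% in size.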 The procedure, abridged:
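50 nM MPP8 + 50 nM b-H3K9me3 peptide, PBS pH 7.4/0.01% Tween-20, 30 min RT; + cpd 30 min RT; + AlphaScreen donor/Ni-chelate acceptor beads 10 ug/mL final, 30 min dark; luminescence read.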

Assay [6] addresses Methanococcus maripaludis chaperonin (MmCpn) (UniProt Q6LX38). Briefly: High-Throughput Screening for Modulators of Cytosolic Chaperonin Activity: MmCpn Primary Screen (AID 488978).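 Further: 50 nM MmCpn enzyme hydrolysing 30 µM ATP at 37 °C; 0% is about no effect.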 The procedure, abridged: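 Steps: chaperonin 50 nM final; add compound, 5 min RT; start with ATP, 30 uM final; hold 10 min at 37C; add ADP Transcreener HTRF reagent, 5 min; read ex 320, em 590 and 665 nm.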

For assay [7], the target named is Transient receptor potential cation channel subfamily V member 1 (Homo sapiens) (UniProt Q8NER1). As to the kind of experiment: HTS Assay for Compounds that Act as Enhancers of the Vanilloid Receptor 1 (AID 488979). Further: 0% is about no effect. The method, boiled down:
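TRPV1-expressing cells loaded with Fluo-8 calcium dye; compounds added and calcium influx read kinetically for 3 min (agonist phase), then capsaicin at EC20 added and read 2 min more for enhancement. Fluorescence ex 480/em 520 nm.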

For assay [8], the target named is Thyrotropin receptor (Homo sapiens) (UniProt P16473). As to the kind of experiment: qHTS Assay for Antagonists of the Thyroid Stimulating Hormone Receptor (AID 488980). Further: series mostly up to about 58 µM; 0% is about no effect. The method, boiled down: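 Readout is cAMP by HTRF competition between cellular cAMP and cAMP-d2 for a cryptate-labelled antibody. Antagonism was assessed in TSHR-transfected HEK293 cells stimulated with 4 nM TSH (EC80, final) in the presence of RO 20-1724.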
Chain of Thyrotropin receptor (Homo sapiens) (P16473 whole entry, looked up): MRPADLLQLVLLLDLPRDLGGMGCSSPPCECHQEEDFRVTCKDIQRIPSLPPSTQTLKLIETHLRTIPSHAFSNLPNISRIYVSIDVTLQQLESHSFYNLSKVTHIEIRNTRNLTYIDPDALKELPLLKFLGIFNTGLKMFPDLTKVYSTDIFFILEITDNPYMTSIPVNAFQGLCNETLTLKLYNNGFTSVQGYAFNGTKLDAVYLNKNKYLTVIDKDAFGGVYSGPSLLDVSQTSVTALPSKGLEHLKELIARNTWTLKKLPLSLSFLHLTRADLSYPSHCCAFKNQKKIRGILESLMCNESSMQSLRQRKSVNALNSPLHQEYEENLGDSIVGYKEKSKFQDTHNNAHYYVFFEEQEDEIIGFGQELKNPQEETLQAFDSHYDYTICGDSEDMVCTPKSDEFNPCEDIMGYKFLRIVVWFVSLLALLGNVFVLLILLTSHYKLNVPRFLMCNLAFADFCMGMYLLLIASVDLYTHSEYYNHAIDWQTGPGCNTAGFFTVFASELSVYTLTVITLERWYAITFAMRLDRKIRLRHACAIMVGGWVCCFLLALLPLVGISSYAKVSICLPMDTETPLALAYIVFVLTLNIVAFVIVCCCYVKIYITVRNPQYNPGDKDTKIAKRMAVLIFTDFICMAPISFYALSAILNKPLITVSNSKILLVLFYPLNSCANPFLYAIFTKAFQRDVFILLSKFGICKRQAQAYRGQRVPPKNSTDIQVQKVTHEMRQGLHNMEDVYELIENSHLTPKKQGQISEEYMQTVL

The target of assay [9] is D(1A) dopamine receptor (Homo sapiens) (UniProt P21728). As to the kind of experiment: HTS Assay for Allosteric Agonists of the Human D1 Dopamine Receptor: Primary Screen for Potentiators (AID 488982). Further: 0% is about no effect. The procedure, abridged: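 Tetracycline-induced HEK293 T-REx cells force-coupled to calcium signalling were incubated overnight at 30 C and dye-loaded at room temperature. Calcium flux over 180 s after compound addition flagged agonists; a further 180 s read after EC20 dopamine flagged potentiators.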
Chain of D(1A) dopamine receptor (Homo sapiens) (P21728 whole entry, looked up): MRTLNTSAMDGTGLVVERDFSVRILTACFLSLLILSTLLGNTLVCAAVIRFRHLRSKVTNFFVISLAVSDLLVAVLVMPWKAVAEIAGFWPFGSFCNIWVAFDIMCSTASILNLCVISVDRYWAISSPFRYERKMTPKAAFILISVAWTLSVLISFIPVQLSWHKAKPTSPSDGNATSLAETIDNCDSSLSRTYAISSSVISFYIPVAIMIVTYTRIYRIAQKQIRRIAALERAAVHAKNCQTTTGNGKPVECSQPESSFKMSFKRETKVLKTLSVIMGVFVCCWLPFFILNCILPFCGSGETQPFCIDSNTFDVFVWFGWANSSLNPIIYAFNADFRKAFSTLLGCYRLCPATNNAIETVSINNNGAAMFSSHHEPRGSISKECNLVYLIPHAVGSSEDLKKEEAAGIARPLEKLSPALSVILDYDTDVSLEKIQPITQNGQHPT

Assay [10] shares this target. As to the kind of experiment: HTS Assay for Allosteric Agonists of the Human D1 Dopamine Receptor: Primary Screen for Antagonists (AID 488983).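 Further: calcium flux response to an EC80 dopamine challenge measured with no-wash dye; on the % scale 0 is the no-effect control and ±100 the full control effect; nearly all actives have a fitted effect of over 65% in size.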 The method, boiled down:
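Kinetic fluorescence at 1 cycle/sec tracked intracellular calcium in force-coupled, tetracycline-inducible HEK293 T-REx D1 cells. Loss of response to an EC80 dopamine dose, given 180 s after compound, marked antagonists.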

Assay [11] in a line: Validation screen for small molecules that induce genotoxicity in human embryonic kidney (HEK293T) cells expressing luciferase-tagged ELG1 (AID 493106). Further: 0% is about no effect. The method, boiled down: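 Cells were dispensed at 2,000 per well, then 23 nL compound or DMSO was pinned in. After 16 hr at 37 °C and 5% CO2, ONE-Glo reagent was added. Luciferase activity was measured following 30 min at room temperature.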

The target of assay [12] is Thyrotropin-releasing hormone receptor (Homo sapiens) (UniProt P34981). Briefly: qHTS for Small Molecule Agonists and Allosteric Enhancers of Human TRH Receptor: Validation Screen for Agonists (AID 493127;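 active means calcium activation more than 3 SD above the typical response in the agonist read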;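 further: intracellular calcium rise by fluo-8 fluorescence before TRH EC20 addition; 0% is about no effect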). Conditions: TRH receptor agonist cell assay; at 2 µM; stronger effect = higher value. The method, boiled down: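 Compounds are added by online pintool to dye-loaded TRHR cells while fluorescence is recorded every second. A rise in calcium signal during the agonist read marks activation; a later 10 nM TRH addition (EC20) serves the separate enhancer mode.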
Chain of Thyrotropin-releasing hormone receptor (Homo sapiens) (P34981 whole entry, looked up): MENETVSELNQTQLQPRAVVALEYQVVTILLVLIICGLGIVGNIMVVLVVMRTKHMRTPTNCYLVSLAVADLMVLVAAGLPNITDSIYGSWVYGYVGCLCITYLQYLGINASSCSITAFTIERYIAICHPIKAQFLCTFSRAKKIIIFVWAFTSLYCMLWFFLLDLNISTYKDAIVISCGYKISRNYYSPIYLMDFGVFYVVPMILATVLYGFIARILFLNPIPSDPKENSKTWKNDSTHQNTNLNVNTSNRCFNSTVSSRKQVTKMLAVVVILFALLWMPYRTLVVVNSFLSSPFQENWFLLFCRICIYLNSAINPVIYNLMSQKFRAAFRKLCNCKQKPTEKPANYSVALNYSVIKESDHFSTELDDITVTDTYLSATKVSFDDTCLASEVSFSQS

Assay [13] is described as follows: Nrf2 qHTS screen for inhibitors: Validation (AID 493153; active means well fitted inhibition curve with a large enough effect in the main read-out, with a control signal flat, not every such curve was filed as active). Conditions: viability change: measured here: cytotoxicity max response. The procedure, abridged:
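A549 ARE_Fluc, 5% FBS OPTI-MEM; cpd titration, 18-24 h, 37°C/5% CO2. Read 1: CellTiter-Fluor (Ex 405/Em 525), cytotox. Read 2: luciferase lum, Nrf2 activity.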

The nature of assay [14]: qHTS for Inhibitors of Cell Surface uPA Generation: Validation Assay (AID 493164).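 Further: RAW 264.7 macrophage cells exposed to compound for 18 h; 0% is about no effect.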 The procedure, abridged: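 ATP-Lite luminescence read-out: ATP remains high when uPA activity-dependent LF translocation into the cytoplasm is blocked. RAW 264.7 cells, 18 h compound exposure at 37 C; 7-point titration, 2.45 nM to 38.3 uM final.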
Assay [15] addresses Galactokinase (Homo sapiens) (UniProt P51570). Briefly: qHTS Validation Assay for Inhibitors of Human Galactokinase (GALK) (AID 493189). Further: 0% is about no effect. The method, boiled down: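 5 nM GALK / 100 uM galactose / 35 uM ATP, 20 mM HEPES pH8.0, 5 mM MgCl2, 60 mM NaCl, 1 mM DTT, 0.01% BSA (final). RT 1 h; Kinase-Glo Plus luminescence.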
The nature of assay [16]: Validation screen for small molecules that induce DNA re-replication in SW480 colon adenocarcinoma cells (AID 504364). Further: 0% is about no effect. The procedure, abridged:
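Image-based qHTS: compounds were incubated with SW480 cells for 48 hr, nuclei stained with Hoechst, and per-nucleus fluorescence intensity scanned to flag cells with excess DNA content.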

Assay [17] has as its target Peptidyl-prolyl cis-trans isomerase NIMA-interacting 1 (Homo sapiens) (UniProt Q13526). Briefly: qHTS Validation Assay to Find Inhibitors of Pin1 (AID 504536; active means well fitted inhibition curve with a large enough effect in the polarisation, with a control signal flat, not every such curve was filed as active; the % refers to the polarisation;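 further: 0% = full Pin1 enzyme wells and -100% = no-enzyme wells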). The method, boiled down:
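Fluorescence polarization competition: compounds (titration) displace HiFluor-488-labeled Pin1-1b peptide from Pin1 (0.3 uM final) in pH 7.5 HEPES buffer with DTT, 10 min at room temperature; %Activity normalized to no-enzyme wells, curves fitted.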

In assay [18] the target is ATP-dependent 6-phosphofructokinase (Trypanosoma brucei brucei) (UniProt O15648). As to the kind of experiment: qHTS Assay to Find Inhibitors of T. brucei phosphofructokinase: hit validation (AID 492961).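 Further: luminescence reports ADP formed as PFK phosphorylates fructose-6-phosphate with ATP; series mostly up to about 51 µM; on the % scale 0 is the no-effect control and ±100 the full control effect.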 The method, boiled down: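 PFK 1.25 nM, F6P 0.5 mM, ATP 0.1 mM, MgCl2 5 mM, 0.1 M TEA pH 8.0, Tween20 0.01%, BSA 0.1%; 45 min RT. ADP-Glo two-step detection, luminescence. qHTS titration; curve fitting with curve-class categorization.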
Chain of ATP-dependent 6-phosphofructokinase (Trypanosoma brucei brucei) (O15648 whole entry, looked up): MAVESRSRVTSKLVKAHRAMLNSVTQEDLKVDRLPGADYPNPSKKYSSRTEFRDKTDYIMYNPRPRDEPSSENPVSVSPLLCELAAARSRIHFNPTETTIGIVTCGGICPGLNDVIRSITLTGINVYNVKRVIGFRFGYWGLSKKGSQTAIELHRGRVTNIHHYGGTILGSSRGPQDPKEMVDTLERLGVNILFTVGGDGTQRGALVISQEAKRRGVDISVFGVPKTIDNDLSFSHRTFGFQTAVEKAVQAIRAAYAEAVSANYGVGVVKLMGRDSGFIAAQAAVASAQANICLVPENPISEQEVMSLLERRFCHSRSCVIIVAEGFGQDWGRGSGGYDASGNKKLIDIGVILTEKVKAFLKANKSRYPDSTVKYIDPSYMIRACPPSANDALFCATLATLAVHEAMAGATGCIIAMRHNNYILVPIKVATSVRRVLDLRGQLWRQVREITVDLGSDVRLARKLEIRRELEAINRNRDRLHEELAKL

The target in assay [19] is Chromobox protein homolog 1 (Homo sapiens) (UniProt P83916). As to the kind of experiment: qHTS Validation Assay for Inhibitors of HP1-beta Chromodomain Interactions with Methylated Histone Tails (AID 488953).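 Further: loss of AlphaScreen luminescence from HP1-beta binding biotinylated H3K9me3 peptide; series mostly up to about 110 µM; on the % scale 0 is the no-effect control and ±100 the full control effect; nearly all actives have a fitted effect of over 50% in size.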 The procedure, abridged: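 Disruption of preformed HP1-beta:H3K9me3 peptide complexes (both 50 nM, PBS pH 7.4 with 0.01% Tween-20) is measured by AlphaScreen after 30 min compound exposure at room temperature, using streptavidin donor and nickel chelate acceptor beads at 10 ug/mL final.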
Chain of Chromobox protein homolog 1 (Homo sapiens) (P83916 whole entry, looked up): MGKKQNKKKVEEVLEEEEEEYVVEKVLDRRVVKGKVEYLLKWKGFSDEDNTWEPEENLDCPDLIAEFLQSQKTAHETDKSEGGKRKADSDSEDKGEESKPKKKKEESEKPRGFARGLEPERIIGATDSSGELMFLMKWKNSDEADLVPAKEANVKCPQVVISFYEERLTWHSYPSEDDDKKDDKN

In assay [20] the target is ATPase family AAA domain-containing protein 5 (Homo sapiens) (UniProt Q96QE3). As to the kind of experiment: Validation screen for small molecules that inhibit ELG1-dependent DNA repair in human embryonic kidney (HEK293T) cells expressing luciferase-tagged ELG1 (AID 493107).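 Further: cells co-treated with the DNA-damaging agent 5-fluorouridine alongside compound; series mostly up to about 46 µM; on the % scale 0 is the no-effect control and ±100 the full control effect; inhibitors lower the ELG1-luciferase luminescence signal; nearly all actives have a fitted effect of over 70% in size.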 The procedure, abridged: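 Cells are dispensed in 1536-well format, then 5-fluorouridine and compound are pinned in. After a 16 hr incubation at 37 °C and 5% CO2, ONE-Glo is added and luciferase measured on a CCD imager.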
Chain of ATPase family AAA domain-containing protein 5 (Homo sapiens) (Q96QE3 whole entry, looked up, the tested form may be a part): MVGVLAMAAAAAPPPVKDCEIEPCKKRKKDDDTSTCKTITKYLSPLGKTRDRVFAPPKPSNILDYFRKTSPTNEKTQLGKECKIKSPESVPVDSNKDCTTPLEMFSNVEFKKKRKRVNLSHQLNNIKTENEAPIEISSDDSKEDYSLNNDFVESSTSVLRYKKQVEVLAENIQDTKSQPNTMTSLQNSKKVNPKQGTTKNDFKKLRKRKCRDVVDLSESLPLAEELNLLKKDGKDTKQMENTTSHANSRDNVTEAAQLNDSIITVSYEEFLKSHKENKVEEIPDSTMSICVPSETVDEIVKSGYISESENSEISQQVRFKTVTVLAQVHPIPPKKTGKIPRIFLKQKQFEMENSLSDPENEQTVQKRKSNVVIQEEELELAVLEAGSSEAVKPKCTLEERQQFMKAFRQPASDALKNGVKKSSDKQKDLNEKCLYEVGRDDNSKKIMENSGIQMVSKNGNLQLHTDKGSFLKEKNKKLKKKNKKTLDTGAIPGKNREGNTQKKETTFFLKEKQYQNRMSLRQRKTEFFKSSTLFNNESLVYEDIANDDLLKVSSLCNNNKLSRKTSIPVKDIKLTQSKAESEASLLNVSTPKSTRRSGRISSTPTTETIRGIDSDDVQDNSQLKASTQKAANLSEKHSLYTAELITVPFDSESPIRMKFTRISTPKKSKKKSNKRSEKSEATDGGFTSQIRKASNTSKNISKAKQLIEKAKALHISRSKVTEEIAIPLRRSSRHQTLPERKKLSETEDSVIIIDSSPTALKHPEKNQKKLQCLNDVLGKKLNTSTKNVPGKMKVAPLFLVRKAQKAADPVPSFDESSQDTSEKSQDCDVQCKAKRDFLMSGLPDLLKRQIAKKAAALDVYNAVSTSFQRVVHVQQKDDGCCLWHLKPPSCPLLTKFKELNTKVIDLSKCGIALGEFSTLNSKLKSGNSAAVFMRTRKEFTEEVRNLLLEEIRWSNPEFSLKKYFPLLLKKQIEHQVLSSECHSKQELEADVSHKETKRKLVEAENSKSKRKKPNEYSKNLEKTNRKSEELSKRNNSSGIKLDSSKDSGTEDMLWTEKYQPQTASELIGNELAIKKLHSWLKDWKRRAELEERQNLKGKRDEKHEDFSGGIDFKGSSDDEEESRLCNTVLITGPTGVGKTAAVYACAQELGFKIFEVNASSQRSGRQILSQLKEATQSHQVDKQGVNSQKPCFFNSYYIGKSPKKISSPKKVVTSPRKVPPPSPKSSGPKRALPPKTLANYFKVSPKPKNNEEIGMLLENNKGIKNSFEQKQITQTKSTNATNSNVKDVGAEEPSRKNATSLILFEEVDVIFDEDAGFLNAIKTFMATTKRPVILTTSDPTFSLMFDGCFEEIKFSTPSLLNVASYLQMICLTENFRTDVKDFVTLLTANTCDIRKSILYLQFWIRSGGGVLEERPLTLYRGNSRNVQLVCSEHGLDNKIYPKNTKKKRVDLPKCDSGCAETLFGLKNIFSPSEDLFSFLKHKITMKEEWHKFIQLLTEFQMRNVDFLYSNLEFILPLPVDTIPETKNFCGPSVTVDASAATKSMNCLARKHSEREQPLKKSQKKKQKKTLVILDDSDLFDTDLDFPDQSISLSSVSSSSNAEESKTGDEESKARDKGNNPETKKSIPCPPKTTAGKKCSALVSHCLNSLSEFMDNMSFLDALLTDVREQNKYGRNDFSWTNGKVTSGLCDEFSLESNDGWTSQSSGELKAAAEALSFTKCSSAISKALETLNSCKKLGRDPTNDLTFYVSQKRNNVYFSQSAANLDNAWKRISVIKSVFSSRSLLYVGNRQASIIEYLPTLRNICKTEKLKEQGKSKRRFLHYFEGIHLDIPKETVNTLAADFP

Records with an inconclusive call do not appear. Calls of active or inactive are those of the source. Unless noted, the call rests on the fitted dose curve; in most records, active means well fitted curve in the direction sought with a large enough effect; inconclusive means small, poorly fitted or top-dose-only effect, or another doubt; inactive means no such curve, though single readings can be large; an effect the other way counts as inactive or inconclusive.

Chain of Thioredoxin reductase 1, cytoplasmic (Rattus norvegicus) (O89049 whole entry, looked up): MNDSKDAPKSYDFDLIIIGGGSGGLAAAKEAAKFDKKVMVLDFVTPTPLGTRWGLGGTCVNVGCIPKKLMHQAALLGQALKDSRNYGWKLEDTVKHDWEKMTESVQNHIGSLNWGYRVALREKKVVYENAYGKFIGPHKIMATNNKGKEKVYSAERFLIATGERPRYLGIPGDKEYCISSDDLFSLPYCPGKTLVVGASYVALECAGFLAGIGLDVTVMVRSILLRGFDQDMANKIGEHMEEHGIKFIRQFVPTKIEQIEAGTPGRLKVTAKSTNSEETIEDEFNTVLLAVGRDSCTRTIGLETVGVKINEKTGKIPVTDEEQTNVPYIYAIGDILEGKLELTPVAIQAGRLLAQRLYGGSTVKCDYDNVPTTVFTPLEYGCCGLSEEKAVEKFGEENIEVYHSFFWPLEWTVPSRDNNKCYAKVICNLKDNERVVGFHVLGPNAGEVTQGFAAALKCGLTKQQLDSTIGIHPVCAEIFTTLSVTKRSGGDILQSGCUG
Chain of Peptidyl-prolyl cis-trans isomerase NIMA-interacting 1 (Homo sapiens) (Q13526 whole entry, looked up): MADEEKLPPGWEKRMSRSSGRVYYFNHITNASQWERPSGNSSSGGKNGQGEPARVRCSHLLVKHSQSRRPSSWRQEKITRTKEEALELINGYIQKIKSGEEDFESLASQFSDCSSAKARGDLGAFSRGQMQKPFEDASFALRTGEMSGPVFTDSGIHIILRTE

In the case of `O=C1CCC(c2ccc(-n3ccnc3)cc2)=NN1`, the Potency entry in assay [1], in [5] and in assay [10] was “inactive” in each case. Besides, the result in [2], in assay [3], in assay [4], in assay [6], in assay [7] and in assay [8] was inactive. Further, the outcome in assay [9], in [11], in assay [13], in [14], in assay [15] and in [16] was inactive. For the same compound, the result in [17] was inactive. In [12], the activation was 0.188% (inactive). Moreover, the viability change in assay [13] amounted to 9.43%.

`NCCc1ccn[nH]1`: the compound was called inactive in assay [18].

Turning to `C[C@]12CC[C@@H]3c4ccc(O)cc4CC[C@H]3[C@@H]1CC[C@@H]2O`, the Potency result in assay [1], in [5], in [19], in [10] and in [20] was “inactive” each time. For the same compound, the call in [2], in assay [3], in assay [4], in assay [6], in [7] and in [8] was inactive. The result in assay [9], in assay [18], in assay [11], in assay [13], in assay [14] and in assay [15] was inactive. The result in [16] and in assay [17] was inactive. Moreover, the activation in assay [12] was 4.75% (inactive). In addition, in assay [13], the viability change worked out at 1.87%.

With `CC(C)COC(=O)OCN1C(=O)CN(CCN2CC(=O)N(COC(=O)OCC(C)C)C(=O)C2)CC1=O`, the Potency result in assay [1], in [19], in assay [10] and in [20] was “inactive” each time. For the same compound, the compound was classed as inactive in [2], in assay [3], in [4], in assay [6], in assay [7] and in [8]. Further, the result in assay [9], in [18], in assay [11], in assay [13], in assay [14] and in [15] was inactive. In addition, the call in assay [17] was inactive. In assay [12], the activation is 0.75% (inactive). Further, in assay [13], the viability change is -6.78%.

Regarding `C[N+]1(CCCCC[N+]2(C)CCCC2)CCCC1`, the Potency result in assay [1], in [5], in assay [19], in assay [10] and in [20] was “inactive” throughout. Also, the call in assay [2], in assay [3], in [4], in [6], in assay [7] and in assay [8] was inactive. In addition, the outcome in assay [9], in assay [18], in [11], in [13], in assay [14] and in assay [15] was inactive. The outcome in assay [16] and in assay [17] was inactive. In addition, the activation in assay [12] was 0.75% (inactive). In [13], the viability change is 1.12%.

Turning to `O=C(O)c1cc2cc(Cc3cccnc3)ccc2o1`, the Potency entry in assay [1], in [5], in assay [19], in assay [10] and in assay [20] was “inactive” in each case. Further, the compound was classed as inactive in assay [2], in assay [3], in assay [4], in assay [6], in [7] and in assay [8]. Also, the outcome in [9], in assay [11], in assay [13], in [14], in [15] and in [16] was inactive. In addition, the compound was called inactive in [17]. Besides, the activation in assay [12] was 1.38% (inactive). Also, in assay [13], the viability change came to 0.85%.

With `c1ccc(CNCCNCc2ccccc2)cc1`, in assay [18], the outcome was inactive.

On to `NC(CS)C(=O)O` (stereo unspecified), for which, in assay [18], the compound was called inactive.

In the case of `CN1C2CCC1CC(OC(=O)c1c[nH]c3ccccc13)C2` (stereo unspecified), the outcome in assay [2], in assay [3], in assay [4], in assay [6], in assay [7] and in [8] was inactive. Further, the result in assay [9], in assay [11], in assay [13], in [14], in assay [15] and in assay [16] was inactive. The outcome in assay [17] was inactive. The Potency entry in assay [5], in assay [19], in [10] and in assay [20] was “inactive” each time. Besides, in assay [12], the activation is 0.812% (inactive). Besides, the viability change in assay [13] was -7.62%.
